Assay results as given in PubChem BioAssay (EPA / NIEHS).
Results filed as inconclusive are left out. The source made the active and inactive calls. Rule for the calls, unless noted: active = hit-call score of the fitted dose curve at least 0.9, where 1 is the maximum; inactive = score below 0.9.

Experiments:
[1] = read-out: Tumor necrosis factor receptor 1 (TNFRSF1A), TNFRSF1A (gene 7132); test: LTEA_HepaRG_TNFRSF1A: Life Technologies and Expression Analysis (LTEA) Assay for Tumor necrosis factor receptor 1 (TNFRSF1A) using HepaRG (AID 2283535); conditions: mRNA level, 48 h; actives raise or lower the signal
Procedure, shortened: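 Differentiated HepaRG cells in serum-free induction medium, exposed 48 h in duplicate to 8 half-log concentrations up to 100 uM in 0.5% DMSO. TNFRSF1A mRNA by Fluidigm TaqMan qRT-PCR, normalized to ACTB, GAPDH, POLR2A; bidirectional fit.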

[2] = read-out: Thyroid Hormone Responsive (THRSP), THRSP (gene 7069); test: LTEA_HepaRG_THRSP: Life Technologies and Expression Analysis (LTEA) Assay for Thyroid Hormone Responsive (THRSP) using HepaRG (AID 2283536); conditions: mRNA level, 48 h; actives raise or lower the signal
Procedure, shortened: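 THRSP transcript quantified by Fluidigm qRT-PCR against three housekeeping genes after 48 h chemical exposure of HepaRG cells in serum-free induction medium; eight-point half-log series, top 100 uM, 0.5% DMSO vehicle, duplicate wells.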

[3] = read-out: UDP glucuronosyltransferase (UGT1A1), UGT1A1 (gene 54658); test: LTEA_HepaRG_UGT1A1: Life Technologies and Expression Analysis (LTEA) Assay for UDP glucuronosyltransferase (UGT1A1) using HepaRG (AID 2283538); conditions: mRNA level, 48 h; actives raise or lower the signal
Procedure, shortened: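 Cells are plated, cultured 48 h, switched to serum-free induction medium, then dosed 48 h at eight concentrations (max 100 uM, 0.5% DMSO). RNA is isolated and UGT1A1 expression measured by qRT-PCR; changes versus DMSO are fitted in both directions.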

[4] = read-out: UDP glucuronosyltransferase (UGT1A6), UGT1A6 (gene 54578); test: LTEA_HepaRG_UGT1A6: Life Technologies and Expression Analysis (LTEA) Assay for UDP glucuronosyltransferase (UGT1A6) using HepaRG (AID 2283539); conditions: mRNA level, 48 h; actives raise or lower the signal
Procedure, shortened: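 Differentiated HepaRG cells, ~100,000/well, were exposed for 48 h in serum-free induction medium with 0.5% DMSO to 8-point half-log series topping at 100 uM, in duplicate. mRNA measured by Fluidigm TaqMan qRT-PCR, normalized to ACTB, GAPDH and POLR2A.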

[5] = read-out: X-box binding protein 1 (XBP1), XBP1 (gene 7494); test: LTEA_HepaRG_XBP1: Life Technologies and Expression Analysis (LTEA) Assay for X-box binding protein 1 (XBP1) using HepaRG (AID 2283540); conditions: mRNA level, 48 h; actives raise or lower the signal
Procedure, shortened: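 Differentiated human HepaRG cells in serum-free induction medium exposed 48 h in duplicate to eight half-log concentrations up to 100 uM in 0.5% DMSO. XBP1 mRNA measured by Fluidigm TaqMan qRT-PCR, normalized to ACTB, GAPDH, POLR2A; bidirectional fitting against DMSO.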

[6] = LTEA_HepaRG_LDH_cytotoxicity: Cytotoxicity Assessment in the Life Technologies and Expression Analysis (LTEA) Assay (AID 2283563; active = hit-call score of the fitted dose curve at least 0.9, where 1 is the maximum;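 for AC50: LDH activity released into spent culture medium as a marker of cell death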)
Procedure, shortened: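 Differentiated HepaRG cells in serum-free induction medium, exposed 48 h in duplicate to 8 half-log concentrations up to 100 uM in 0.5% DMSO. Cytotoxicity from LDH measured in spent medium, fit relative to DMSO.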

[7] = ATG_XTT_Cytotoxicity: Cytotoxicity Assessment in the Attagene TRANS-FACTORIAL HepG2 Assay (AID 2283584; active = hit-call score of the fitted dose curve at least 0.9, where 1 is the maximum)
Procedure, shortened: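 HepG2 cells transiently transfected with GAL4-UAS multiple reporter units, dosed 24 h; cytotoxicity read by XTT as loss of signal versus DMSO baseline.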

## COc1cc(C(C)C)c2c(c1)S(=O)(=O)N(COc1cc(=O)n3cccc(OCCN4CCCCC4)c3n1)C2=O
[1]
  outcome: inactive
[2]
  AC50: 20.8 µM (active)
[3]
  AC50: 22.6 µM (active)
[4]
  AC50: 19.9 µM (active)
[5]
  outcome: inactive
[6]
  AC50: 19.2 µM (active)

## CC(C)CCCCCCOC(=O)C1CCCCC1C(=O)OCCCCCCC(C)C (centres undefined)
[1]
  AC50: 0.00316 µM (active)
[2]
  outcome: inactive
[3]
  outcome: inactive
[4]
  outcome: inactive
[5]
  outcome: inactive
[6]
  outcome: inactive

## CCCCCCOC(=O)CC(CC(=O)OCCCCCC)(OC(=O)CCC)C(=O)OCCCCCC
[1]
  outcome: inactive
[2]
  outcome: inactive
[3]
  outcome: inactive
[4]
  outcome: inactive
[5]
  outcome: inactive
[6]
  outcome: inactive
[7]
  outcome: inactive

## Nc1ccn([C@@H]2O[C@H](CO)[C@@H](O)[C@@H]2O)c(=O)n1
[1]
  outcome: inactive
[2]
  outcome: inactive
[3]
  outcome: inactive
[4]
  outcome: inactive
[5]
  outcome: inactive
[6]
  outcome: inactive
[7]
  outcome: inactive

## NC(=O)N1c2ccccc2C=Cc2ccccc21
[1]
  outcome: inactive
[2]
  outcome: inactive
[3]
  AC50: 21.6 µM (active)
[4]
  outcome: inactive
[5]
  outcome: inactive
[6]
  outcome: inactive
[7]
  outcome: inactive

## O=S(=O)(O)c1ccc(N=Nc2c(O)ccc3cc(S(=O)(=O)O)ccc23)cc1
[1]
  outcome: inactive
[2]
  outcome: inactive
[3]
  outcome: inactive
[4]
  outcome: inactive
[5]
  outcome: inactive
[6]
  outcome: inactive

## c1ccc2c(c1)-c1cccc3c1c-2cc1ccccc13
[1]
  AC50: 14.7 µM (active)
[2]
  AC50: 27.7 µM (active)
[3]
  outcome: inactive
[4]
  outcome: inactive
[5]
  AC50: 12.7 µM (active)
[6]
  outcome: inactive
[7]
  outcome: inactive

## CC(C)CC(C)O (centres undefined)
[1]
  outcome: inactive
[2]
  outcome: inactive
[3]
  outcome: inactive
[4]
  outcome: inactive
[5]
  outcome: inactive
[6]
  outcome: inactive
[7]
  outcome: inactive

## CCCOc1ccc(S(=O)(=O)N2CCN(CC)CC2)cc1-c1nc2c(CC)n(Cc3ccccn3)nc2c(=O)[nH]1
[1]
  outcome: inactive
[2]
  AC50: 50 µM (active)
[3]
  AC50: 4.74 µM (active)
[4]
  outcome: inactive
[5]
  outcome: inactive
[6]
  outcome: inactive

## CC[C@H](C)C(=O)O[C@H]1C[C@H](O)C=C2C=C[C@H](C)[C@H](CC[C@@H](O)C[C@@H](O)CC(=O)O)[C@H]21
[1]
  outcome: inactive
[2]
  AC50: 21.9 µM (active)
[3]
  outcome: inactive
[4]
  outcome: inactive
[5]
  outcome: inactive
[6]
  outcome: inactive
[7]
  outcome: inactive

## Cc1ncc([C@@H](CCCCCCc2ccc3c(n2)NCCC3)CC(=O)O)cn1
[1]
  outcome: inactive
[2]
  outcome: inactive
[3]
  outcome: inactive
[4]
  outcome: inactive
[5]
  outcome: inactive
[6]
  outcome: inactive

## CCN(CC)C(=S)SSC(=S)N(CC)CC
[1]
  outcome: inactive
[2]
  outcome: inactive
[3]
  outcome: inactive
[4]
  outcome: inactive
[5]
  outcome: inactive
[6]
  outcome: inactive
[7]
  outcome: inactive

## CC(C)C(=O)Nc1ccc([N+](=O)[O-])c(C(F)(F)F)c1
[1]
  outcome: inactive
[2]
  AC50: 10.9 µM (active)
[3]
  AC50: 90.1 µM (active)
[4]
  AC50: 74.7 µM (active)
[5]
  AC50: 12.2 µM (active)
[6]
  outcome: inactive
[7]
  outcome: inactive

## O=C(O)[C@H](O)[C@@H](O)C(=O)O
[1]
  outcome: inactive
[2]
  outcome: inactive
[3]
  outcome: inactive
[4]
  outcome: inactive
[5]
  outcome: inactive
[6]
  outcome: inactive

## Cc1ccc(S(=O)(=O)NC(=O)NN2CCCCCC2)cc1
[1]
  outcome: inactive
[2]
  outcome: inactive
[3]
  outcome: inactive
[4]
  outcome: inactive
[5]
  outcome: inactive
[6]
  outcome: inactive
[7]
  outcome: inactive

## CCOc1ccc2[nH]cc(C(=O)NCc3ccccc3)c(=O)c2n1
[1]
  outcome: inactive
[2]
  outcome: inactive
[3]
  outcome: inactive
[4]
  outcome: inactive
[5]
  outcome: inactive
[6]
  outcome: inactive

## COCc1nnc(-c2ccc[n+]([O-])c2)n1-c1c(Cl)c(Cl)cc2[nH]c(=O)c(=O)[nH]c12
[1]
  outcome: inactive
[2]
  outcome: inactive
[3]
  outcome: inactive
[4]
  outcome: inactive
[5]
  outcome: inactive
[6]
  outcome: inactive

## Cn1cc[nH]c1=S
[1]
  outcome: inactive
[2]
  outcome: inactive
[3]
  outcome: inactive
[4]
  outcome: inactive
[5]
  outcome: inactive
[6]
  outcome: inactive
[7]
  outcome: inactive

## O=C(O)c1cccc(C(=O)O)c1
[1]
  outcome: inactive
[2]
  outcome: inactive
[3]
  outcome: inactive
[4]
  outcome: inactive
[5]
  outcome: inactive
[6]
  outcome: inactive
[7]
  outcome: inactive

## C=CCc1cc(S(=O)(=O)c2ccc(O)c(CC=C)c2)ccc1O
[1]
  outcome: inactive
[2]
  AC50: 88.4 µM (active)
[3]
  outcome: inactive
[4]
  AC50: 80.7 µM (active)
[5]
  AC50: 66.7 µM (active)
[6]
  AC50: 76.7 µM (active)
[7]
  outcome: inactive

## O=c1[nH]cnc2c1ncn2[C@H]1CC[C@@H](CO)O1
[1]
  outcome: inactive
[2]
  outcome: inactive
[3]
  outcome: inactive
[4]
  outcome: inactive
[5]
  outcome: inactive
[6]
  outcome: inactive
[7]
  outcome: inactive
